Cytotoxicity call data for 66 molecules are collected here from the antibiotic and cytotoxicity screens of Wong et al. (2023).

Structures are written as SMILES. The whole screen tested about 39,000 compounds, of which about 1,500 (3.8%) were called active. This is one part of a sample in which actives are shown more often than they occur.

This assay relates to HSkMC (human skeletal muscle cells). The assay is described as follows: cytotoxicity call (relative viability < 0.9). Conditions: 10 µM.
With `C[C@H]1CCCCO[C@H](CN(C)C(=O)Nc2ccc(F)cc2)[C@@H](C)CN([C@@H](C)CO)C(=O)c2cc(NC(=O)Nc3ccc(F)cc3)ccc2O1`, the cytotoxicity call was “inactive”. With `C[C@H]1CN([C@@H](C)CO)C(=O)c2cccc(NC(=O)Nc3ccc4c(c3)OCO4)c2O[C@H]1CN(C)S(C)(=O)=O`, the cytotoxicity call was “inactive”. For `C[C@@H]1CCCCO[C@H](CN(C)C(=O)Nc2ccc(C(F)(F)F)cc2)[C@@H](C)CN([C@H](C)CO)C(=O)c2cc(NS(=O)(=O)c3ccccc3)ccc2O1`, the cytotoxicity call is “inactive”. `COc1ccc(CN(C)C[C@H]2Oc3c(NC(=O)Nc4ccc(C(F)(F)F)cc4)cccc3C(=O)N([C@@H](C)CO)C[C@H]2C)cc1`: the cytotoxicity call is “inactive”. Turning to `C[C@@H]1CN([C@H](C)CO)C(=O)c2cc(NS(=O)(=O)c3ccccc3)ccc2O[C@@H](C)CCCCO[C@@H]1CN(C)Cc1ccc2c(c1)OCO2`, the cytotoxicity call was “inactive”. Turning to `COc1ccc(N2C(=O)C[C@@H](c3ccc(Br)cc3)[C@H]2C(=O)Nc2cccc3cccnc23)cc1`, the cytotoxicity call was “inactive”. As to `COc1ccc(S(=O)(=O)N(C)C[C@@H]2Oc3ccc(NS(=O)(=O)c4cn(C)cn4)cc3C(=O)N([C@H](C)CO)C[C@H]2C)cc1`, the cytotoxicity call was “inactive”. With `Cc1noc(C)c1S(=O)(=O)Nc1ccc2c(c1)C(=O)N([C@@H](C)CO)C[C@@H](C)[C@@H](CN(C)S(=O)(=O)c1cn(C)cn1)OCCCC[C@@H](C)O2`, the cytotoxicity call is “inactive”. As for `C=CC[C@@H](CC(=O)N(CCO)Cc1ccccc1)C(=O)NC[C@H](OC(=O)[C@@H](CC=C)Cc1ccc(F)cc1)c1ccccc1`, the cytotoxicity call is “active”. For `Cc1cc2nc3ccc(N(C)C)cc3[s+]c2cc1N.[Cl-]`, the cytotoxicity call was “active”. The entry for `C[C@@H]1CN([C@@H](C)CO)C(=O)Cc2cc(NC(=O)Nc3ccc(C(F)(F)F)cc3)ccc2O[C@@H]1CN(C)C(=O)Nc1ccc(C(F)(F)F)cc1` is “active”; for `CC=Cc1ccc2n(c1=O)C[C@@H]1[C@@H](CO)[C@H](C(=O)NCC3CC3)[C@H]2N1S(=O)(=O)c1cn(C)cn1` it is “inactive”. As for `Cc1ccc(S(=O)(=O)N(C)C[C@H]2Oc3ncc(-c4ccncc4)cc3C(=O)N([C@H](C)CO)C[C@H]2C)cc1`, the cytotoxicity call is “inactive”. In the case of `COc1ccc(NC(=O)N(C)C[C@@H]2OCCCC[C@H](C)Oc3ccc(NC(=O)Nc4cccc5ccccc45)cc3C(=O)N([C@H](C)CO)C[C@@H]2C)cc1`, the cytotoxicity call is “inactive”. The entry for `COC(=O)C[C@H]1C=C[C@H](N)[C@H](CO)O1` is “inactive”; for `C[C@@H]1CN([C@H](C)CO)C(=O)Cc2cc(NC(=O)Nc3ccc(C(F)(F)F)cc3)ccc2O[C@H]1CN(C)Cc1ccncc1` it is “inactive”; for `COc1ccc(NC(=O)Nc2cccc3c2O[C@@H](CN(C)Cc2ccc(Cl)c(Cl)c2)[C@H](C)CN([C@H](C)CO)C3=O)cc1` it is “inactive”.

Consider `C[C@@H]1CN([C@@H](C)CO)C(=O)Cc2cc(NC(=O)Nc3ccc(C(F)(F)F)cc3)ccc2O[C@H]1CN(C)Cc1ccncc1`, for which the cytotoxicity call is “inactive”. Turning to `CCCCCOc1ccc(-c2cc(-c3ccc(C(=O)N[C@H]4C[C@@H](O)[C@@H](O)NC(=O)[C@H]5[C@@H](O)[C@@H](C)CN5C(=O)[C@H]([C@@H](O)CC(N)=O)NC(=O)[C@H]([C@@H](O)[C@@H](O)c5ccc(O)c(OS(=O)(=O)O)c5)NC(=O)[C@H]5C[C@@H](O)CN5C(=O)[C@H]([C@@H](C)O)NC4=O)cc3)no2)cc1`, the cytotoxicity call was “inactive”. Consider `NCc1ccccc1-c1ccsc1`, for which the cytotoxicity call is “inactive”.

For `COc1ccccc1CNC(=O)C[C@@H]1C[C@H]2c3cc(NC(=O)c4cccnc4)ccc3O[C@H]2[C@@H](CO)O1`, the cytotoxicity call is “inactive”. With `CCNC(=O)C[C@H]1C=C[C@H](NC(=O)C2CC2)[C@@H](CO)O1`, the cytotoxicity call is “inactive”. In the case of `COc1ccc(S(=O)(=O)N(C)C[C@H]2Oc3ccc(NC(=O)CCN4CCOCC4)cc3C(=O)N([C@H](C)CO)C[C@H]2C)cc1`, the cytotoxicity call is “inactive”. For `Cc1noc(C)c1NC(=O)Nc1ccc2c(c1)C(=O)N([C@@H](C)CO)C[C@H](C)[C@@H](CN(C)C(=O)c1ccccc1)OCCCC[C@@H](C)O2`, the cytotoxicity call was “inactive”. As to `COc1cc2nc(N3CCCN(Cc4ccccc4)CC3)nc(NC3CCN(Cc4ccccc4)CC3)c2cc1OC`, the cytotoxicity call is “inactive”.

Consider `C[C@H]1CN([C@@H](C)CO)C(=O)Cc2cc(NC(=O)Nc3cccc4ccccc34)ccc2O[C@H]1CN(C)Cc1ccc(C(F)(F)F)cc1`, for which the cytotoxicity call was “active”. Take `C[C@@H]1CCCCO[C@H](CN(C)C(=O)C2CCCCC2)[C@H](C)CN([C@H](C)CO)C(=O)c2cc(NC(=O)Cc3ccccc3)ccc2O1`: the cytotoxicity call is “inactive”. As to `C[C@@H]1CCCCO[C@H](CN(C)C(=O)c2ccncc2)[C@@H](C)CN([C@@H](C)CO)C(=O)c2cc(NC(=O)NC3CCCCC3)ccc2O1`, the cytotoxicity call is “inactive”. The entry for `C=CC[C@@H](CC(=O)N(CCO)Cc1ccccc1)C(=O)N[C@@H](COC(=O)[C@@H](CC=C)CC(=O)OC(C)(C)C)Cc1c[nH]c2ccccc12` is “inactive”. As to `C[C@@H]1CN([C@@H](C)CO)C(=O)Cc2cc(NS(=O)(=O)c3ccc(Cl)cc3)ccc2O[C@@H]1CN(C)Cc1ccc(-c2ccccc2)cc1`, the cytotoxicity call was “inactive”.

As for `C[C@H](CO)N1C[C@H](C)[C@@H](CN(C)Cc2ccc(Cl)c(Cl)c2)OCCCC[C@H](C)Oc2ccc(NS(=O)(=O)c3ccc(F)cc3)cc2C1=O`, the cytotoxicity call was “inactive”.

On to `COc1c(C)cccc1C(=O)N1CC[C@H](c2nn(CCN)c3ncccc23)C1`, for which the cytotoxicity call is “inactive”.

`C[C@@H]1CCCCO[C@@H](CN(C)CC2CCCCC2)[C@@H](C)CN([C@H](C)CO)C(=O)c2cc(NC(=O)Nc3ccc(F)cc3)ccc2O1`: the cytotoxicity call was “inactive”. `Cc1cc(OCc2nnc(SC3CCCC3)n2-c2cccnc2)ccc1-c1ccc(S(C)(=O)=O)cc1`: the cytotoxicity call was “active”. `Clc1ccc(-c2cccs2)nn1`: the cytotoxicity call was “inactive”. In the case of `C[C@@H]1CN([C@@H](C)CO)C(=O)c2cc(NC(=O)c3ccccc3)ccc2O[C@@H](C)CCCCO[C@@H]1CN(C)S(=O)(=O)c1ccc(F)cc1`, the cytotoxicity call is “inactive”. For the molecule `COc1ccc(NC(=O)Nc2ccc3c(c2)CC(=O)N([C@H](C)CO)C[C@H](C)[C@H](CN(C)Cc2ccc(Oc4ccccc4)cc2)O3)cc1`, the cytotoxicity call was “inactive”. As to `CCS(=O)(=O)NCC[C@H]1CC[C@@H](NS(=O)(=O)c2ccccc2C)[C@@H](CO)O1`, the cytotoxicity call is “inactive”. On to `CCCCCCCCCCCCCCCCOCCCOP(=O)(O)CO[C@H](CO)Cn1ccc(N)nc1=O`, for which the cytotoxicity call was “inactive”. With `C[C@@H]1CCCCO[C@@H](CN(C)Cc2ccc(C(F)(F)F)cc2)[C@H](C)CN([C@@H](C)CO)C(=O)c2cc(NC(=O)NC3CCCCC3)ccc2O1`, the cytotoxicity call was “inactive”. Regarding `C[C@@H]1CCCCO[C@@H](CN(C)C(=O)CCC(F)(F)F)[C@@H](C)CN([C@@H](C)CO)C(=O)c2cc(NC(=O)c3ccccc3)ccc2O1`, the cytotoxicity call was “inactive”. For `CC[C@@H](C)n1ncn(-c2ccc(N3CCN(c4ccc(OC[C@H]5CO[C@](Cn6cncn6)(c6ccc(Cl)cc6Cl)O5)cc4)CC3)cc2)c1=O`, the cytotoxicity call was “inactive”. In the case of `C[C@@H]1CN([C@H](C)CO)C(=O)c2cccc(NC(=O)Nc3ccc(C(F)(F)F)cc3)c2O[C@H]1CN(C)Cc1ccc2c(c1)OCO2`, the cytotoxicity call is “inactive”.

Consider `C[C@H]1CN([C@@H](C)CO)C(=O)c2cccc(NC(=O)Nc3ccc(F)cc3)c2O[C@H]1CN(C)Cc1ccc(Cl)c(Cl)c1`, for which the cytotoxicity call is “inactive”. Take `Cc1ncc[nH]1`: the cytotoxicity call is “inactive”.

Consider `C[C@H](N)C(=O)N1CCc2ccccc2C1`, for which the cytotoxicity call was “inactive”. As to `O=C1c2cccc(O)c2C(=O)c2c(O)cccc21`, the cytotoxicity call is “inactive”. On to `Cc1ccccc1S(=O)(=O)N(C)C[C@@H]1Oc2ccc(NC(=O)Nc3ccc(Cl)c(Cl)c3)cc2CC(=O)N([C@@H](C)CO)C[C@@H]1C`, for which the cytotoxicity call was “active”. The entry for `CN1C[C@@H](N)CC1=O` is “inactive”; for `C=CCC[C@@H](Cc1ccc(F)cc1)C(=O)O[C@@H](CNC(=O)[C@@H](CC=C)CC(=O)N[C@@H](CO)Cc1ccccc1)c1ccccc1` it is “active”; for `C[C@@H]1CN([C@@H](C)CO)C(=O)c2cccc(NC(=O)Nc3ccc(C(F)(F)F)cc3)c2O[C@H]1CN(C)Cc1ccc(Cl)c(Cl)c1` it is “active”.

`COc1ccc(S(=O)(=O)N2C[C@H](O)COC[C@@H]3O[C@@H](CC(=O)N[C@H]4CCN(Cc5ccccc5)C4)CC[C@H]32)cc1`: the cytotoxicity call is “inactive”. As to `C[C@@H]1CCCCO[C@H](CN(C)Cc2ccc3c(c2)OCO3)[C@@H](C)CN([C@@H](C)CO)C(=O)c2cc(NC(=O)Nc3ccc(C(F)(F)F)cc3)ccc2O1`, the cytotoxicity call is “active”.

As to `C[C@@H]1CN([C@H](C)CO)C(=O)c2cc(NS(C)(=O)=O)ccc2O[C@@H](C)CCCCO[C@@H]1CN(C)Cc1ccncc1`, the cytotoxicity call is “inactive”. The entry for `C[C@@H]1CN([C@@H](C)CO)C(=O)c2cccc(NC(=O)c3cnccn3)c2O[C@@H]1CN(C)CC1CCCCC1` is “inactive”. Under `COc1ccc(CN(C)C[C@H]2Oc3ccc(NC(=O)Nc4cccc5ccccc45)cc3CC(=O)N([C@H](C)CO)C[C@H]2C)cc1` stands “active”; under `O=C(NCc1nc2ccccc2[nH]1)C1=C[C@@H](c2ccc(Br)cc2)C[C@@H](OCc2ccc(CO)cc2)O1`, “inactive”.

Regarding `C[C@H]1CN([C@@H](C)CO)C(=O)c2ccccc2-c2ccccc2CO[C@H]1CN(C)Cc1ccc(Cl)c(Cl)c1`, the cytotoxicity call is “active”. For `C[C@@H]1CN([C@@H](C)CO)C(=O)c2cc(NC(=O)Cc3cn(C)c4ccccc34)ccc2O[C@H]1CN(C)C(=O)Nc1cccc2ccccc12`, the cytotoxicity call is “inactive”. For the molecule `C[C@H]1CN([C@@H](C)CO)C(=O)c2cc(NC(=O)Nc3ccc4c(c3)OCO4)ccc2O[C@H]1CN(C)Cc1ccc(C(F)(F)F)cc1`, the cytotoxicity call is “inactive”. Take `Cc1noc(C)c1NC(=O)N(C)C[C@@H]1OCCCC[C@@H](C)Oc2ccc(NS(=O)(=O)c3ccc(Cl)cc3)cc2C(=O)N([C@H](C)CO)C[C@H]1C`: the cytotoxicity call was “inactive”. The entry for `COc1ccc(S(=O)(=O)N(C)C[C@H]2OCCCC[C@H](C)Oc3ccc(NC(=O)C4CCCCC4)cc3C(=O)N([C@H](C)CO)C[C@H]2C)cc1` is “inactive”. As for `Cc1ccc(S(=O)(=O)Nc2ccc3c(c2)C(=O)N([C@H](C)CO)C[C@@H](C)[C@@H](CN(C)Cc2ccc(Cl)c(Cl)c2)OCCCC[C@H](C)O3)cc1`, the cytotoxicity call is “inactive”. Turning to `C[C@H](CO)N1C[C@H](C)[C@@H](CN(C)CC2CCCCC2)OCCCC[C@H](C)Oc2ccc(NC(=O)Nc3cccc4ccccc34)cc2C1=O`, the cytotoxicity call was “inactive”. For the molecule `COc1ccc(CN(C)C[C@@H]2OCCCC[C@H](C)Oc3ccc(NC(=O)Nc4ccc(C(F)(F)F)cc4)cc3C(=O)N([C@@H](C)CO)C[C@@H]2C)cc1`, the cytotoxicity call is “active”.

With `O=C(C[C@H]1C[C@H]2c3cc(NS(=O)(=O)c4ccc(F)cc4)ccc3O[C@H]2[C@@H](CO)O1)NCc1ccc(Oc2ccccc2)cc1`, the cytotoxicity call is “active”.
